Rows were chosen to be rich in hits. Some 17% of all compounds tested hit in one or more screens of this group.
DT40 TDP1 no CPT: qHTS for Inhibitors of human tyrosyl-DNA phosphodiesterase 1 (TDP1): qHTS in cells in absence of CPT; DT40 Tdp1-/- hTDP1 cells, no CPT, ATP luminescence, 48 h; Potency, µM (top dose mostly 46.2 µM), inactives show at the top dose activity change, negative = growth inhibition, usual class: inhibitors; actives 15% (n = 420,000); note: % is set by controls: 0 for no effect and ±100 for the full control effect; nearly all actives have a fitted effect of over 55% in size
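Growth kinetics read by CellTiter-Glo luminescence after ≥48 hr at 37 °C. Cells: DT40 Tdp1-/- stably carrying human TDP1, 400 per well, compound exposure in the absence of CPT (DMSO vehicle).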
HepG2 tox-1: qHTS for Inhibitors of TGF-b: Cytotox Counterscreen. actives 0.76% (n = 410,000). HepG2 CAGA-GFP viability, ATP luminescence, 18 h. AID 588856, 2011. Potency, µM (series often up to 46.1 µM), without a hit: at the top dose activity change, negative = cytotoxicity, actives largely listed as cytotoxic
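HepG2 CAGA-GFP cells (1000/well, DMEM with 1% FBS) received compound, then TGF-beta at 500 pg/mL final, and were incubated 18 hours at 37 degrees C. Viability was read by CellTiter-Glo luminescence. Media-only wells were set as complete cell-killing and DMSO as no toxicity.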
TGFb inhibitor: qHTS for Inhibitors of TGF-b | HepG2 CAGA-GFP TGF-b/SMAD3 reporter, GFP fluorescence, 18 h; TGF-beta stimulated, 500 pg/mL final | Potency, µM (doses to about 46.1 µM), for the others: top-dose activity, negative = inhibition, most hits filed as inhibitors | actives 1.2% (n = 410,000) | AID 588855, 2011; note: % is set by controls: 0 for no effect and ±100 for the full control effect; nearly all actives have a fitted effect of over 65% in size
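HEPG2 CAGA-GFP, 1000 cells/well; 2 h settle, 37 C; cpd via pin tool; TGF-b 500 pg/mL final; 18 h, 37 C; GFP imaging ex488/em500-530; %Activity normalised to -TGF-b and +DMSO controls; CRC fit, curve class.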
TDP1 cell CPT: qHTS for Inhibitors of human tyrosyl-DNA phosphodiesterase 1 (TDP1): qHTS in cells in presence of CPT; actives 12% (n = 420,000); AID 686979, 2013; Potency, µM (top dose mostly 46.2 µM), for inactives: at the highest dose activity change, negative = growth inhibition, most hits filed as inhibitors; chicken DT40 Tdp1-/-;hTDP1 cells + 20 nM CPT, ATP luminescence, 48 h; note: % is set by controls: 0 for no effect and ±100 for the full control effect; nearly all actives have a fitted effect of over 55% in size
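Cell growth measured by CellTiter-Glo luminescence after a minimum 48 h, 37 C compound exposure with 20 nM CPT in Tdp1-knockout DT40 cells stably expressing hTDP1, seeded 400/well; qHTS titration format.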
ATXN viability: Viability Counterscreen for Primary qHTS for Inhibitors of ATXN expression. AID 651635, 2014. actives 0.49% (n = 400,000). S2 cells (HEK-293 line with an ATXN2-luciferase reporter) viability, CellTiter-Fluor protease fluorescence, 24 h. Potency, µM (titrated, usually from 56.7 µM), most hits filed as cytotoxic; note: nearly all actives have a fitted effect of over 40% in size
ATXN2 expr inh: Primary qHTS for Inhibitors of ATXN expression; actives 0.72% (n = 360,000); AID 1745845, 2022; HEK-293 ATXN2-luciferase reporter, luminescence, 24 h; Potency, µM (top dose mostly 57 µM), without a hit: at the highest dose activity change, negative = inhibition, usual class: inhibitors; note: % is set by controls: 0 for no effect and ±100 for the full control effect; nearly all actives have a fitted effect of over 55% in size
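qHTS (up to 57 uM final) was run with 24 h compound exposure of reporter cells at 37 °C. Each well was multiplexed: SteadyGlo luminescence measured ATXN2-luciferase expression after a fluorogenic Gly-Phe-AFC viability readout (25 uM final).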
TGFb CAGA inh: qHTS for Inhibitors of TGF-b: Confirmation of Cherry Picks; shares compounds with TGFb inhibitor; HepG2 CAGA-GFP TGF-b reporter, GFP fluorescence, 18 h; cells stimulated with TGF-beta, 500 pg/mL; Potency, µM (top dose mostly 46.1 µM), for the others: at the top dose activity, negative = inhibition, hits mostly inhibitors; actives 63% (n = 1,600); note: % is set by controls: 0 for no effect and ±100 for the full control effect; nearly all actives have a fitted effect of over 65% in size
HepG2 tox-2: qHTS for Inhibitors of TGF-b: Cytotox Counterscreen for Cherry Picks. shares compounds with TGFb inhibitor. HepG2 CAGA-GFP viability, ATP luminescence, 18 h; cells stimulated with TGF-beta, 500 pg/mL. Potency, µM (top dose mostly 46.1 µM), without a hit: at the highest dose activity, negative = cytotoxicity, actives largely listed as inhibitors. actives 27% (n = 1,600); note: % is set by controls: 0 for no effect and ±100 for the full control effect; nearly all actives have a fitted effect of over 70% in size
CCL64 TGFb inh: qHTS for Inhibitors of TGF-b: CCL64 Cells Orthogonal Assay for Cherry Picks | Potency, µM (titrated, usually from 46.1 µM), for inactives: at the top dose activity, negative = inhibition, actives largely listed as inhibitors | shares compounds with TGFb inhibitor | CCL64 CAGA-GFP reporter, TGF-b stimulated, GFP fluorescence, 18 h | actives 41% (n = 1,600) | AID 720536, 2013; note: nearly all actives have a fitted effect of over 65% in size
COP TGFb inh: qHTS for Inhibitors of TGF-b: Hit Validation in HepG2 Cells using COP promoter; HepG2 COP-GFP TGF-b reporter, GFP fluorescence, 18 h; cells stimulated by added recombinant TGF-beta; Potency, µM (series often up to 46.1 µM), for inactives: at the top dose activity, negative = inhibition, usual class: inhibitors; actives 3% (n = 1,600); shares compounds with TGFb inhibitor; note: nearly all actives have a fitted effect of over 70% in size
The depositor's hits bear a star; i = inactive; ? = inconclusive; nt = no result given. Calls come from the whole dose curve; as a rule, active = well fitted curve in the direction sought with a large enough effect; inconclusive = small, poorly fitted or top-dose-only effect, or another doubt; inactive = no such curve, though single readings can be large; an effect the other way counts as inactive or inconclusive. Potency is the fitted concentration of half-maximal effect.

SMILES | DT40 TDP1 no CPT | HepG2 tox-1 | TGFb inhibitor | TDP1 cell CPT | ATXN viability | ATXN2 expr inh | TGFb CAGA inh | HepG2 tox-2 | CCL64 TGFb inh | COP TGFb inh
FC(F)(F)c1nc2ccccc2n2c(-c3ccc(Cl)cc3)nnc12 | 12µM* | -32% | 4.5µM* | 7.3µM* | i | -24% | 5.2µM* | ? | 12% | 66%
COc1cc(C2C3=C(COC3=O)Oc3cc4c(cc32)OCO4)ccc1O (centres undefined) | 0.58µM* | -4% | 13µM* | 0.82µM* | ? | -9% | -30% | 8% | ? | -17%
CCCCNc1c(-c2ccc(OC)c(SC(C)CC)c2)nc2ccc(Cl)cn12 (centres undefined) | 26µM* | -6% | 10µM* | 26µM* | ? | -20% | ? | -19% | ? | -5%
Cc1ccc(NC(=O)Cc2cc(C(=O)O)c3ccccc3n2)c(C)c1 | 21µM* | -53% | 8.9µM* | 15µM* | i | nt | ? | ? | 7.3µM* | 44%
CC1CCC(NC(=O)CC2Oc3ccccc3NC2=O)CC1 (centres undefined) | -4% | -14% | 21% | -10% | i | -3% | nt | nt | nt | nt
N#C/C(=N\Nc1ccc(Cl)cc1)C(=O)c1ccsc1 | 23µM* | -27% | ? | 16µM* | ? | ? | 8.2µM* | 7.3µM* | 21µM* | 15%
COc1ccc(CCNC(=O)c2ccc(-c3ccc([N+](=O)[O-])cc3Cl)o2)cc1OC | 8.2µM* | -24% | 10µM* | 7.3µM* | i | -35% | 21µM* | ? | 9.2µM* | 32%
COC(=O)c1cc2ccccc2oc1=O | -5% | -3% | ? | -18% | i | -6% | nt | nt | nt | nt
CCN(CC)C(=O)[C@H]1CC(CC(=O)NCc2cccc(C(F)(F)F)c2)C(=O)N2CCc3c([nH]c4ccc(OC)cc34)[C@]12C (some centres undefined) | 15µM* | -4% | 8.9µM* | 16µM* | ? | ? | 33µM* | -29% | ? | 6%
O=C(CCn1cnnn1)N1CCCC(Nc2ccc(F)c(F)c2)C1 (centres undefined) | -9% | 7% | -2% | ? | i | 7% | nt | nt | nt | nt
O=C(c1ccc(-c2cccc(C(F)(F)F)c2)o1)N1CCCCCCC1 | -12% | -19% | ? | ? | ? | 9% | nt | nt | nt | nt
Cc1cc(C)cc(NC(=O)CSc2nc3c(oc4ccccc43)c(=O)n2-c2ccccc2)c1 | ? | -2% | ? | -16% | i | 1% | nt | nt | nt | nt
CCOC(=O)CC(=O)CSc1nc2c(c(-c3cccs3)c1C#N)CCC2 | -4% | 0% | 13% | 3% | i | nt | nt | nt | nt | nt
O=C(NCC(c1ccco1)N1CCN(c2ccc(F)cc2)CC1)C(=O)NC1CCCCC1 (centres undefined) | ? | -1% | 18% | ? | i | -17% | nt | nt | nt | nt
Cc1ccc2c(c1)cc(C(=O)NCc1ccc(F)cc1)n2C | ? | -1% | 24% | ? | ? | 143% | nt | nt | nt | nt
CN(C)C(=O)c1ccc(-c2cc3onc(-c4ccccc4)c3c(=O)n2C)cc1 | 16µM* | -23% | ? | ? | i | 8% | -6% | -21% | -7% | 1%
O=C(NCc1ccncc1)c1ccc2nc(Cc3ccccc3F)oc2c1 | ? | 2% | ? | 26µM* | i | -4% | ? | -14% | 16% | -18%
COc1ccc(S(=O)(=O)N2CCOCC2)cc1NC(=O)COc1ccc(C(C)=O)cc1OC | ? | 5% | 7% | -15% | i | -1% | nt | nt | nt | nt
C/C(=N\NC(=O)c1ccccc1OCc1ccc(F)cc1)c1ccccn1 | 5.2µM* | -12% | 11µM* | 4.6µM* | ? | nt | 15µM* | ? | 8.2µM* | 1%
COc1ccccc1CCNC(=O)C1(C)CC1(Cl)Cl (centres undefined) | -10% | -29% | 5% | -16% | i | 7% | nt | nt | nt | nt
CC(C)(C)c1ccc(S(=O)(=O)N2CCN(c3nc(-c4ccccc4)nc4ccccc34)CC2)cc1 | -23% | -13% | 0% | -19% | nt | nt | nt | nt | nt | nt
Cn1c(=O)oc2cc(S(=O)(=O)N3CCCC(C(=O)NC4CCCc5ccccc54)C3)ccc21 (centres undefined) | ? | -35% | 0.56µM* | ? | ? | ? | ? | ? | -1% | 71%
COc1ccc(NC(=O)CCCSc2nc(-c3ccco3)cc(C(F)(F)F)n2)cc1OC | ? | -4% | ? | ? | ? | -31% | ? | -11% | -28% | 3%
NC1=NC[C@H](Cc2ccc(O)cc2)N1CCc1cc(C(F)(F)F)cc(C(F)(F)F)c1 | ? | -4% | 1.1µM* | ? | i | 9% | 0% | -5% | 3% | 3%
